Measurements taken from PubChem BioAssay (EPA / NIEHS).
Calls of active or inactive are those of the source. Rule for the calls: active = hit-call score of the fitted dose curve at least 0.9, where 1 is the maximum; inactive = score below 0.9.

Legend:
[1] = BSK_hDFCGF_SRB: Viability Assessment in the BioMAP Diversity Plus: hDFCGF Assay (AID 2283061); details: primary human foreskin fibroblasts;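 note: cells exposed to compound for 24 h before the read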
Procedure, shortened: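 Viability was read as total protein: after 10% TCA fixation, wells were stained with 0.1% sulforhodamine B and read at 560 nm. Primary human foreskin fibroblasts were dosed for 24 h, with bidirectional fitting versus DMSO.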

[2] = read-out: TIMP metallopeptidase inhibitor 1 (TIMP1), TIMP1 (gene 7076); assay: BSK_hDFCGF_TIMP1: BioMAP Diversity Plus: hDFCGF Assay for TIMP metallopeptidase inhibitor 1 (TIMP1) Biomarker Activity (AID 2283062); details: primary human foreskin fibroblasts; actives raise or lower the signal
Procedure, shortened: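 TIMP-1 measured by ELISA 24 h after chemical dosing of primary human skin fibroblasts, with gain or loss fitted relative to DMSO. Parallel SRB staining (560 nm) monitored overt cytotoxicity.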

[3] = read-out: Monokine induced gamma interferon (MIG), CXCL9 (gene 4283); assay: BSK_hDFCGF_MIG: BioMAP Diversity Plus: hDFCGF Assay for Monokine induced gamma interferon (MIG) Biomarker Activity (AID 2283063); details: primary human foreskin fibroblasts; actives raise or lower the signal
Procedure, shortened: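 Human primary foreskin fibroblasts in the hDFCGF system, exposed to test chemical for 24 h; MIG measured by ELISA. Bidirectional curve fitting against DMSO negative control as activity baseline.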

[4] = read-out: Matrix Metallopeptidase 1 (MMP1), MMP1 (gene 4312); assay: BSK_hDFCGF_MMP1: BioMAP Diversity Plus: hDFCGF Assay for Matrix Metallopeptidase 1 (MMP1) Biomarker Activity (AID 2283064); details: primary human foreskin fibroblasts; actives raise or lower the signal
Procedure, shortened: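 Primary human foreskin fibroblasts exposed to chemicals for 24 h; MMP1 measured by ELISA. Cytotoxicity tracked by SRB staining in parallel cultures; bidirectional fit relative to DMSO.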

[5] = read-out: Vascular cell adhesion molecule 1 (VCAM1), VCAM1 (gene 7412); assay: BSK_hDFCGF_VCAM1: BioMAP Diversity Plus: hDFCGF Assay for Vascular cell adhesion molecule 1 (VCAM1) Biomarker Activity (AID 2283065); details: primary human foreskin fibroblasts; actives raise or lower the signal;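 for AC50: VCAM-1 protein level quantified by ELISA after 24 h chemical exposure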
Procedure, shortened: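 ELISA readout of VCAM-1 on human dermal fibroblast primary cultures, 24 h after chemical exposure. Gain or loss of signal fitted in both directions against DMSO baseline.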

[6] = read-out: Plasminogen activator inhibitor-1 (PAI1), SERPINE1 (gene 5054); assay: BSK_hDFCGF_PAI1: BioMAP Diversity Plus: hDFCGF Assay for Plasminogen activator inhibitor-1 (PAI1) Biomarker Activity (AID 2283066); details: primary human foreskin fibroblasts; actives raise or lower the signal
Procedure, shortened: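 Primary dermal fibroblasts (human foreskin), hDFCGF system; compound 24 h; PAI-1 by ELISA; bidirectional fit vs DMSO control.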

[7] = read-out: Intercellular Adhesion Molecule 1 (ICAM1), ICAM1 (gene 3383); assay: BSK_KF3CT_ICAM1: BioMAP Diversity Plus: KF3CT Assay for Intercellular Adhesion Molecule 1 (ICAM1) Biomarker Activity (AID 2283067); details: primary human keratinocytes with fibroblasts; actives raise or lower the signal
Procedure, shortened: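 Cell-surface ICAM-1 was measured by ELISA 24 h after dosing primary human skin keratinocytes co-cultured with fibroblasts. Parallel SRB staining tracked overt cytotoxicity. Gain or loss of signal was fitted relative to DMSO.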

[8] = read-out: Interferon-gamma inducible Protein 10 (IP10), CXCL10 (gene 3627); assay: BSK_KF3CT_IP10: BioMAP Diversity Plus: KF3CT Assay for Interferon-gamma inducible Protein 10 (IP10) Biomarker Activity (AID 2283068); details: primary human keratinocytes with fibroblasts; actives raise or lower the signal
Procedure, shortened: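 In a primary skin co-culture of keratinocytes and fibroblasts, IP-10 is quantified by ELISA at 24 h after dosing. SRB staining of parallel wells monitors overt toxicity. Curves are fitted both directions against DMSO.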

[9] = BSK_KF3CT_SRB: Viability Assessment in the BioMAP Diversity Plus: KF3CT Assay (AID 2283069); details: primary human keratinocytes with fibroblasts;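 note: total protein by sulforhodamine B staining as a cytotoxicity measure; read 24 h after compound addition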
Procedure, shortened: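 Human keratinocyte and foreskin fibroblast co-culture exposed to chemical for 24 h. Total protein measured in parallel cultures by 0.1% sulforhodamine B staining after 10% TCA fixation, read at 560 nm; bidirectional fit relative to DMSO.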

[10] = read-out: Interleukin-1 alpha (IL1a), IL1A (gene 3552); assay: BSK_KF3CT_IL1a: BioMAP Diversity Plus: KF3CT Assay for Interleukin-1 alpha (IL1a) Biomarker Activity (AID 2283070); details: primary human keratinocytes with fibroblasts; actives raise or lower the signal
Procedure, shortened: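 Primary human keratinocyte plus foreskin fibroblast co-culture, dosed and measured at 24 h in 96-well plates. IL-1a level quantified by ELISA; bidirectional fit relative to DMSO.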

Measured: AC50

O=C1OC2(c3ccc(O)cc3Oc3cc(O)ccc32)c2ccccc21
inactive: all assays above

CC(C)Cc1ccc(C(C)C(=O)O)cc1 (stereo not given)
inactive: all assays above

CC(C)CCCC(C)(C)O
inactive: all assays above

CC1(C)[C@H](C=C(Cl)Cl)[C@H]1C(=O)OCc1cccc(Oc2ccccc2)c1
inactive: all assays above

OCCN1CCOCC1
inactive: all assays above

Nc1ccc(N)c([N+](=O)[O-])c1
inactive: all assays above

O=S(=O)(O)C(F)(F)C(F)(F)OC(F)(F)C(F)(F)F
inactive: all assays above

C#C[C@]1(O)CC[C@H]2[C@@H]3CCc4cc(O)ccc4[C@H]3CC[C@@]21C
inactive: all assays above

CCn1cc(C(=O)O)c(=O)c2ccc(C)nc21
inactive: all assays above

c1ccc2c(c1)-c1ccc3ccc4cccc5cc-2c1c3c45
inactive: all assays above

COC(=O)c1ccc(C(=O)OC)cc1
inactive: all assays above

CC(=O)OCC=C(C)CCC=C(C)CCC=C(C)C
active: [2] 26.3 µM | [6] 25.8 µM
inactive: all other assays above

CCOC(=O)C=Cc1ccccc1
inactive: all assays above

CCCCCCCCCCCCS
inactive: [7] | [8]
active: [1] 11.7 µM | [2] 8.95 µM | [3] 17 µM | [4] 10.2 µM | [5] 7.26 µM | [6] 10.8 µM | [9] 32.9 µM | [10] 20 µM

O=S1(=O)CC(Cl)(Cl)C(Cl)(Cl)C1
active: [1] 0.845 µM | [2] 0.839 µM | [3] 0.794 µM | [4] 0.865 µM | [5] 0.613 µM | [6] 0.865 µM | [7] 1.4 µM | [8] 2.65 µM | [9] 1.36 µM | [10] 1.52 µM

CCCCCCCC1CCCC1=O (stereo not given)
active: [7] 30.6 µM | [9] 35.1 µM
inactive: all other assays above

CC1=CC(C)C(C=O)C(C)C1 (stereo not given) (tested in a mixture with another compound)
inactive: all assays above

CCCO[Si](OCCC)(OCCC)OCCC
inactive: all assays above

O=C(c1ccc(OCCN2CCCCC2)cc1)c1c(-c2ccc(O)cc2)sc2cc(O)ccc12
active: [1] 24.4 µM | [2] 35.8 µM | [3] 32.1 µM | [4] 31.7 µM | [5] 31.4 µM | [6] 15.6 µM | [7] 38 µM | [8] 21 µM | [9] 29.2 µM | [10] 21.8 µM

C[C@]12CC[C@@H]3c4ccc(O)cc4CC[C@H]3[C@@H]1CC[C@@H]2O
active: [5] 20 µM
inactive: all other assays above

C=C(C)C(=O)OCCC(F)(F)C(F)(F)C(F)(F)C(F)(F)C(F)(F)C(F)(F)C(F)(F)C(F)(F)F
inactive: all assays above

C=C(C)C(N)=O
inactive: all assays above
